Several values for one entry are separate records, joined by “and”; a condition that tells them apart may be missing. Identical values can stand only once. The campaign covered roughly 5,500 compounds. About 2,000 (36%) were called active. Roughly 18% stayed inconclusive and do not appear here. No stated cut-off is given here; in the data, active means normalized growth mostly below about 0.91 (no sharp cut-off); inconclusive means no clear call, values can overlap the other calls; inactive means mostly above about 0.92. Some of the results follow.
Assay: chemical genetic growth profiling, strain panel (AID 1159580);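 further: tested at 20 µM; growth read once vehicle control cultures reached saturation at 30 °C; 1 = growth at the plate median or of vehicle wells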
Details: S. cerevisiae deletion strains, growth OD

Measured: normalized growth

C#CCCCCCCCCCCCC(O)CC(O)CO (configuration not stated)
1.03 (inactive) and 0.819 (active): locus YJL095W, strain BCK1, stronger effect = lower value
0.999 (inactive) and 0.85 (active): locus YHR030C, strain SLT2, stronger effect = lower value
inactive: locus YAL013W, strain DEP1, stronger effect = lower value 1 | locus YAL021C, strain ccr4, stronger effect = lower value 0.979 | locus YAL026C, strain drs2, stronger effect = lower value 0.992 | locus YAL030W, strain snc1, stronger effect = lower value 0.99 | locus YBL061C, strain skt5, stronger effect = lower value 0.987 | locus YBR009C, strain hhf1, stronger effect = lower value 0.991 | locus YBR021W, strain FUR4, stronger effect = lower value 0.974 | locus YBR023C, strain chs3, stronger effect = lower value 0.983 | locus YBR171W, strain sec66, stronger effect = lower value 0.999 | locus YBR229C, strain ROT2, stronger effect = lower value 1 | locus YBR231C, strain swc5, stronger effect = lower value 0.993 | locus YBR279W, strain paf1, stronger effect = lower value 0.995 | locus YCL011C, strain gbp2, stronger effect = lower value 0.988 | locus YCL016C, strain dcc1, stronger effect = lower value 0.97 | locus YCL029C, strain bik1, stronger effect = lower value 1.01 | locus YCL061C, strain MRC1, stronger effect = lower value 0.979 | locus YCL069W, strain vba3, stronger effect = lower value 0.992 | locus YCR088W, strain abp1, stronger effect = lower value 0.985 | locus YDL005C, strain med2, stronger effect = lower value 0.974 | locus YDL035C, strain GPR1, stronger effect = lower value 0.984 | locus YDL040C, strain nat1, stronger effect = lower value 0.988 | locus YDL074C, strain BRE1, stronger effect = lower value 0.988 | locus YDL101C, strain DUN1, stronger effect = lower value 1.01 | locus YDL134C, strain PPH21, stronger effect = lower value 0.995 | locus YDL185W, strain tfp1, stronger effect = lower value 1.01 | locus YDL192W, strain arf1, stronger effect = lower value 1 | locus YDR001C, strain nth1, stronger effect = lower value 0.982 | locus YDR069C, strain doa4, stronger effect = lower value 0.994 | locus YDR101C, strain arx1, stronger effect = lower value 0.987 | locus YDR137W, strain rgp1, stronger effect = lower value 0.986 | locus YDR150W, strain NUM1, stronger effect = lower value 0.999 | locus YDR159W, strain sac3, stronger effect = lower value 1 | locus YDR162C, strain NBP2, stronger effect = lower value 1.03 | locus YDR195W, strain ref2 0.986 | locus YDR297W, strain sur2, stronger effect = lower value 0.988 | locus YDR318W, strain mcm21, stronger effect = lower value 1.01 | locus YDR334W, strain swr1, stronger effect = lower value 0.991 | locus YDR335W, strain msn5, stronger effect = lower value 0.988 | locus YDR388W, stronger effect = lower value 0.999 | locus YDR392W, strain spt3, stronger effect = lower value 0.877 | locus YDR502C, strain sam2, stronger effect = lower value 1 | locus YEL003W, strain gim4, stronger effect = lower value 0.98 | locus YEL037C, strain rad23, stronger effect = lower value 0.995 | locus YEL061C, strain CIN8 (second series), stronger effect = lower value 0.986 | locus YEL061C, strain CIN8, stronger effect = lower value 0.997 | locus YER015W, strain faa2, stronger effect = lower value 0.972 | locus YER016W, strain bim1, stronger effect = lower value 0.989 | locus YER110C, stronger effect = lower value 1 | locus YER111C, strain swi4, stronger effect = lower value 0.971 | locus YER155C, strain BEM2 (second series), stronger effect = lower value 0.953 | locus YER155C, strain BEM2, stronger effect = lower value 1.01 | locus YER167W, strain BCK2, stronger effect = lower value 0.998 | locus YFR010W, strain ubp6, stronger effect = lower value 0.993 | locus YGL078C, strain dbp3, stronger effect = lower value 1.02 | locus YGL086W, strain mad1, stronger effect = lower value 1.01 | locus YGL167C, strain pmr1, stronger effect = lower value 0.983 | locus YGL173C, strain kem1, stronger effect = lower value 0.983 | locus YGL227W, strain vid30, stronger effect = lower value 0.993 | locus YGL240W, strain doc1, stronger effect = lower value 1 | locus YGL248W, strain PDE1, stronger effect = lower value 0.997 | locus YGL253W, strain hxk2, stronger effect = lower value 0.991 | locus YGR078C, strain PAC10, stronger effect = lower value 0.981 | locus YGR135W, strain pre9, stronger effect = lower value 0.992 | locus YGR229C, strain SMI1, stronger effect = lower value 1.07 | locus YGR252W, strain gcn5, stronger effect = lower value 0.993 | locus YHR013C, strain ard1, stronger effect = lower value 0.939 | locus YHR027C, strain rpn1, stronger effect = lower value 0.984 | locus YHR079C, strain IRE1 (second series), stronger effect = lower value 1 | locus YHR094C, strain hxt1, stronger effect = lower value 1.01 | locus YHR129C, strain ARP1, stronger effect = lower value 0.996 | locus YHR142W, strain chs7, stronger effect = lower value 0.96 | locus YHR200W, strain rpn10, stronger effect = lower value 1.01 | locus YIL066C, strain RNR3, stronger effect = lower value 0.983 | locus YIL073C, strain SPO22, stronger effect = lower value 1.03 | locus YIL125W, strain kgd1, stronger effect = lower value 1.03 | locus YIR030C, strain dcg1, stronger effect = lower value 1 | locus YJL092W, strain hpr5, stronger effect = lower value 0.98 | locus YJL095W, strain BCK1 (second series), stronger effect = lower value 0.985 | locus YJL115W, strain asf1, stronger effect = lower value 0.968 | locus YJL129C, strain trk1, stronger effect = lower value 0.963 | locus YJL134W, strain LCB3, stronger effect = lower value 1.03 | locus YJL154C, strain vps35, stronger effect = lower value 0.976 | locus YJL164C, strain tpk1, stronger effect = lower value 0.982 | locus YJL166W, strain qcr8, stronger effect = lower value 0.98 | locus YJL168C, strain set2, stronger effect = lower value 1.01 | locus YJL187C, strain SWE1 (second series), stronger effect = lower value 0.992 | locus YJL187C, strain SWE1, stronger effect = lower value 0.979 | locus YJR043C, strain POL32, stronger effect = lower value 0.989 | locus YJR066W, strain TOR1, stronger effect = lower value 0.835
active: locus YHR079C, strain IRE1, stronger effect = lower value 0.782
